Experimental data taken from PubChem BioAssay (Tox21).
Values joined by “and” are separate entries in the source; they are usually repeats but may differ in a detail not shown here. Equal entries are not always repeated. Records with an inconclusive call do not appear. Some structures have more than one record in an assay (separate samples or runs), and their calls can disagree. Active and inactive are the calls of the source. Unless noted, the call rests on the fitted dose curve; in most records, active means well fitted curve in the direction sought with a large enough effect in the repeat runs; inconclusive means weak or mixed curves; inactive means no such curve, though single readings can be large; an effect the other way counts as inactive or inconclusive.

What was measured:
[1] = qHTS assay to identify small molecule agonists of the androgen receptor (AR) signaling pathway in the presence of an antagonist - cell viability counter screen (AID 1259379); further: nearly all actives have a fitted effect of over 25% in size; further: potency means the concentration at half of the fitted maximal effect
Procedure, shortened: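 MDA-kb2 viability measured by CellTiter-Fluor fluorescence in the same wells as the luciferase signal; nilutamide 3.0uM final; 15-point compound titration; 16 hr at 37C.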

[2] = qHTS assay to identify small molecule agonists of the estrogen receptor beta (ER-beta) signaling pathway - cell viability counter screen (AID 1259380); further: nearly all actives have a fitted effect of over 30% in size; further: potency means the concentration at half of the fitted maximal effect
Procedure, shortened: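 Measured: luminescence from CellTiter-Glo after 30 min at room temperature, added to wells already read for the LiveBLAzer FRET reporter (2 hr substrate); ER-beta-UAS-bla HEK293T cells had 16 hr compound treatment at 37C, 5% CO2.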

[3] = target: Androgen receptor (Homo sapiens) (UniProt P10275); experiment: qHTS assay to identify small molecule agonists of the androgen receptor (AR) signaling pathway in the presence of an antagonist (AID 1259381; calls by dose curve; further: nearly all actives have a fitted effect of over 15% in size)
Procedure, shortened: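 Luminescent ONE-Glo read, 30min at room temperature, follows 16hr compound exposure (15 concentrations) of MDA-kb2 cells at 37C, 0% CO2, with nilutamide added at 3.0uM final.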

[4] = qHTS assay to identify small molecule antagonists of the estrogen receptor beta (ER-beta) signaling pathway - cell viability counter screen (AID 1259382); further: nearly all actives have a fitted effect of over 55% in size; further: potency means the concentration at half of the fitted maximal effect
Procedure, shortened: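 Readout: luminescence, CellTiter-Glo, same wells as bla assay. System: ER-beta-UAS-bla GripTite HEK293T, 2% charcoal-stripped FBS. Exposure: compounds plus 1nM 17-beta-estradiol, 16 hr, 37C.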

[5] = qHTS assay to identify small molecule agonists or antagonists of the thyroid stimulating hormone receptor (TSHR) signaling pathway - wild type cell line counter screen (AID 1259384; calls by dose curve)
Procedure, shortened: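 Counter screen in untransfected Hek293: compounds (15-point titration, triplicate) plus phosphodiesterase inhibitor Ro20-1724 added after 18 h plating; 30 min RT. Intracellular cAMP via competitive d2/cryptate immunoassay, 1 h incubation.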

[6] = target: Thyrotropin receptor (Homo sapiens) (UniProt P16473); experiment: qHTS assay to identify small molecule antagonists of the thyroid stimulating hormone receptor (TSHR) signaling pathway (AID 1259385; calls by dose curve; further: nearly all actives have a fitted effect of over 20% in size)
Procedure, shortened: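 Antagonist mode: compound-treated TSHR-expressing HEK293 cells were stimulated with 1.5 ng/mL TSH (final) in presence of Ro20-1724 for 30 min at RT. HTRF cAMP detection after 1 h; each compound tested at 15 concentrations, triplicate.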

[7] = qHTS assay to identify small molecule agonists of the estrogen receptor alpha (ER-alpha) signaling pathway in the presence of an antagonist - cell viability counter screen (AID 1259386);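 further: series mostly up to about 92 µM; cells exposed to compounds for 22 h at 37 °C before the viability read; nearly all actives have a fitted effect of over 30% in size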
Procedure, shortened: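 The test measures whether compounds kill ER-alpha reporter cells (VM7Luc4E2) under antagonist co-treatment (ICI-182,780, 10.0nM). Fluorescence from CellTiter-Fluor is read after a 22hr exposure.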

[8] = target: Progesterone receptor (Homo sapiens) (UniProt P06401); experiment: qHTS assay to identify small molecule agonists of the progesterone receptor (PR) signaling pathway (AID 1346784; calls by dose curve; further: nearly all actives have a fitted effect of over 30% in size)
Procedure, shortened: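 Reporter assay, GripTite PR-UAS-bla HEK 293T cells: 16 hr exposure to DMSO-dissolved compounds at 37C, 5% CO2, in steroid-depleted (2% charcoal-stripped FBS) medium; beta-lactamase measured by FRET fluorescence.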

[9] = qHTS assay to identify small molecule antagonists of the progesterone receptor (PR) signaling pathway - cell viability counter screen (AID 1346798); further: nearly all actives have a fitted effect of over 50% in size; further: potency means the concentration at half of the fitted maximal effect
Procedure, shortened: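 In the same plates used for the beta-lactamase readout, cell viability of compound- and R5020-treated PR-UAS-bla HEK293T cells (16 hr, 37C) was assessed by CellTiter-Glo luminescence.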

[10] = qHTS assay to identify small molecule agonists of the progesterone receptor (PR) signaling pathway - cell viability counter screen (AID 1346799; calls by dose curve; further: nearly all actives have a fitted effect of over 45% in size; further: potency means the concentration at half of the fitted maximal effect)
Procedure, shortened: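 Multiplexed viability read: CellTiter-Glo luminescence, 30 min RT, following LiveBLAzer FRET measurement on PR-UAS-bla HEK293T cells exposed to compounds 16 hr.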

[11] = qHTS assay to identify small molecule agonists of the TGF-beta/Smad signaling pathway - cell viability counter screen (AID 1346829); further: nearly all actives have a fitted effect of over 45% in size; further: potency means the concentration at half of the fitted maximal effect
Procedure, shortened: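 Tox21 qHTS format: SBE-bla HEK 293T cells treated with DMSO-dissolved compounds for 5 hr; CellTiter-Glo luminescence after 30 min at room temperature.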

[12] = qHTS assay to identify small molecule agonists of the TGF-beta/Smad signaling pathway (AID 1346859; active means well fitted activation curve with a large enough effect in the signal ratio in the repeat runs, not every such curve was filed as active; the % refers to the signal ratio; further: series mostly up to about 77 µM)
Procedure, shortened: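 Screening used HEK 293T SBE-bla cells at 4,000/well. Test agents: 5 hr, 37 C. Detection: FRET substrate, 2 hr RT, then excitation 405 nm with emissions at 460 and 530 nm.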

[13] = target: Thyrotropin-releasing hormone receptor (Homo sapiens) (UniProt P34981); experiment: qHTS assay to identify small molecule antagonists of the thyrotropin-releasing hormone receptor (TRHR) signaling pathway (AID 1346877; active means well fitted inhibition curve with a large enough effect in the repeat runs, not every such curve was filed as active; further: series mostly up to about 51 µM)
Procedure, shortened: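 Overnight-plated (18 h, 37 °C) HEK293 cells expressing TRHR were dye-loaded 2 h, treated with compound, then stimulated with TRH at 1 nM final. Fluorescence intensity was captured every second for 3 min.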

[14] = target: Thyrotropin-releasing hormone receptor (Homo sapiens) (UniProt P34981); experiment: qHTS assay to identify small molecule agonists of the thyrotropin-releasing hormone receptor (TRHR) signaling pathway (AID 1346891; calls by dose curve; further: series mostly up to about 58 µM)
Procedure, shortened: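 Readout was intracellular calcium fluorescence in TRHR-Hek293 cells. Cells were incubated 18 h, dye-loaded 2 h at 37 °C, and treated with compound in agonist mode.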

[15] = Human pregnane X receptor (PXR) small molecule agonists, qHTS cell viability counter screen (AID 1346977); further: nearly all actives have a fitted effect of over 50% in size; further: potency means the concentration at half of the fitted maximal effect
Procedure, shortened: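 In each well, the PXR reporter HepG2 line was checked for viability: CellTiter-Fluor reagent added 23hr post-dosing, fluorescence read after 1hr incubation at 37C.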

[16] = target: Estrogen receptor (Homo sapiens) (UniProt P03372); experiment: qHTS assay to identify small molecule agonists of the estrogen receptor alpha (ER-alpha) signaling pathway in the presence of an antagonist (AID 1259383; calls by dose curve; further: nearly all actives have a fitted effect of over 15% in size; further: potency means the concentration at half of the fitted maximal effect; on activation: top concentration of the series differs between compounds)
Procedure, shortened: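 Quantitative HTS confirmation: compounds titrated at 15 concentrations onto estrogen-deprived VM7Luc4E2 cells carrying a four-ERE luciferase construct, with ICI-182,780 present at 10.0nM final. Signal is luminescence after 22hr exposure.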

[17] = target: Progesterone receptor (Homo sapiens) (UniProt P06401); experiment: qHTS assay to identify small molecule antagonists of the progesterone receptor (PR) signaling pathway (AID 1346795; active means well fitted inhibition curve with a large enough effect in the signal ratio in the repeat runs, not every such curve was filed as active; the % refers to the signal ratio)
Procedure, shortened: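 Stimulus R5020 at 1 nM final; cells HEK293T PR-UAS-bla; medium with 2% charcoal-stripped FBS; compound exposure 16 hr at 37C, 5% CO2; detection by FRET beta-lactamase substrate, 2 hr, room temperature.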

[18] = qHTS assay to identify small molecule antagonists of the TGF-beta/Smad signaling pathway - cell viability counter screen (AID 1346824); further: nearly all actives have a fitted effect of over 50% in size; further: potency means the concentration at half of the fitted maximal effect
Procedure, shortened: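 Cytotoxicity counter-screen run in the same wells as the beta-lactamase Smad reporter read: CellTiter-Glo luminescence after 30 min at room temperature. HEK 293T SBE-bla cells had 5 hr compound exposure at 37 C with TGF-beta1 (0.25 ng/mL stock).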

Measured: Potency

Progesterone receptor (Homo sapiens), sequence (P06401 whole entry, looked up): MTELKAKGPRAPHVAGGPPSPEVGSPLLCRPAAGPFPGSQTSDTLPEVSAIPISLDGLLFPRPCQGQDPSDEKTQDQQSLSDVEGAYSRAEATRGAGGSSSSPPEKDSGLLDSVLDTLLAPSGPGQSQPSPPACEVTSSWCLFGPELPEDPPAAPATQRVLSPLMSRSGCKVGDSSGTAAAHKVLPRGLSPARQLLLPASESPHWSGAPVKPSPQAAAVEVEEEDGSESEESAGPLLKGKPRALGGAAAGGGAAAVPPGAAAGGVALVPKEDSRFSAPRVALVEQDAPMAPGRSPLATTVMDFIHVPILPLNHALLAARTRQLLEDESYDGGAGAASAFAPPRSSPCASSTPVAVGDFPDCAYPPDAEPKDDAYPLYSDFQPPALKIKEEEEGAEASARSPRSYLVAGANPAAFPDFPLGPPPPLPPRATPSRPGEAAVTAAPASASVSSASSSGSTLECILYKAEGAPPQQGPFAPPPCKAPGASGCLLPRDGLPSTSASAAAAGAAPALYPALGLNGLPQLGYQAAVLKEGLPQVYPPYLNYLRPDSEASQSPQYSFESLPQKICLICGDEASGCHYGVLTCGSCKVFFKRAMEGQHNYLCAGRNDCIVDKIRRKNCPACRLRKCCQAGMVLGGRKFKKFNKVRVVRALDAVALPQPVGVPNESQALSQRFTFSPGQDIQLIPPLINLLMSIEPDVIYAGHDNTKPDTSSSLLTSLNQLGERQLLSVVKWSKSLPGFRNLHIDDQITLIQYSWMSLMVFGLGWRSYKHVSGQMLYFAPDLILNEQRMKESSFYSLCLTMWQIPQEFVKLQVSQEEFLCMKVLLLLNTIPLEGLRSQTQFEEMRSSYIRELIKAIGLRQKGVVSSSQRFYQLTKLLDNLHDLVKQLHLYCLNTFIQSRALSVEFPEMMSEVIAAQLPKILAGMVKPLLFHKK
Thyrotropin receptor (Homo sapiens), sequence (P16473 whole entry, looked up): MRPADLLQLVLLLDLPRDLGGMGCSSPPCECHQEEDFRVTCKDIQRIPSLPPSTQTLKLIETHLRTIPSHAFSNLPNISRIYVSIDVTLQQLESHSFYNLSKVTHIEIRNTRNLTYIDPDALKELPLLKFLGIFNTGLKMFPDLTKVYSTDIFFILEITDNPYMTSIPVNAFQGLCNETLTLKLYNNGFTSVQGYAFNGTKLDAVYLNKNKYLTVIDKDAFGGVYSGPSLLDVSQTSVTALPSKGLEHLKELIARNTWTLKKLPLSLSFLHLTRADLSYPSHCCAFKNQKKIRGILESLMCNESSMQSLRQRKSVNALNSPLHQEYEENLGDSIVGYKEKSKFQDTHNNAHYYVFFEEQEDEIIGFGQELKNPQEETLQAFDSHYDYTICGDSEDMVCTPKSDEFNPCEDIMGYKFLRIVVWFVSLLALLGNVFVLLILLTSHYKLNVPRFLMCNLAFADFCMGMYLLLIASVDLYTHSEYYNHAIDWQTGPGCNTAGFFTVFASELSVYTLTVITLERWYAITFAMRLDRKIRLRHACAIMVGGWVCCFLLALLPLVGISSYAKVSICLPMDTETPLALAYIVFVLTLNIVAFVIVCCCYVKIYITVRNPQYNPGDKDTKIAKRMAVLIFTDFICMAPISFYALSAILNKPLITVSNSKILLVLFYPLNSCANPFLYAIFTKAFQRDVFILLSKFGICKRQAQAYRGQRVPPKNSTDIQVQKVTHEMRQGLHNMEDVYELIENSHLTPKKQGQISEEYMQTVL
Estrogen receptor (Homo sapiens), sequence (P03372 whole entry, looked up): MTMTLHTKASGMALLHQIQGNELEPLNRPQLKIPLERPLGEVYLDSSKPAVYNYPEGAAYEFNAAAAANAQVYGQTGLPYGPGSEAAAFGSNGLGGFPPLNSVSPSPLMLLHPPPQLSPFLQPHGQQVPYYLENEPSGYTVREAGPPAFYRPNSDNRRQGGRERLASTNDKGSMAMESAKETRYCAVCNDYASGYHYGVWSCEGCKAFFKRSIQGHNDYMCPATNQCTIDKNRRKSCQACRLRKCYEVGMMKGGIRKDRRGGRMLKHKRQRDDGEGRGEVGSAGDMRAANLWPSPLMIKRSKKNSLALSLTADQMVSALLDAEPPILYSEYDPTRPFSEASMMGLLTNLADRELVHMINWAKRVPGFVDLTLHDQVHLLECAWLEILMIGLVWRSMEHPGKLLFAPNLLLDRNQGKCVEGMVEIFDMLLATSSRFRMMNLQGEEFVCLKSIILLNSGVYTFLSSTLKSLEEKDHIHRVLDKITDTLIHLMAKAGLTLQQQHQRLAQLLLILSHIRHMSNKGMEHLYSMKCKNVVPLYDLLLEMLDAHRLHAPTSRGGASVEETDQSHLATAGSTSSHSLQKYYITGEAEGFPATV
Androgen receptor (Homo sapiens), sequence (P10275 whole entry, looked up): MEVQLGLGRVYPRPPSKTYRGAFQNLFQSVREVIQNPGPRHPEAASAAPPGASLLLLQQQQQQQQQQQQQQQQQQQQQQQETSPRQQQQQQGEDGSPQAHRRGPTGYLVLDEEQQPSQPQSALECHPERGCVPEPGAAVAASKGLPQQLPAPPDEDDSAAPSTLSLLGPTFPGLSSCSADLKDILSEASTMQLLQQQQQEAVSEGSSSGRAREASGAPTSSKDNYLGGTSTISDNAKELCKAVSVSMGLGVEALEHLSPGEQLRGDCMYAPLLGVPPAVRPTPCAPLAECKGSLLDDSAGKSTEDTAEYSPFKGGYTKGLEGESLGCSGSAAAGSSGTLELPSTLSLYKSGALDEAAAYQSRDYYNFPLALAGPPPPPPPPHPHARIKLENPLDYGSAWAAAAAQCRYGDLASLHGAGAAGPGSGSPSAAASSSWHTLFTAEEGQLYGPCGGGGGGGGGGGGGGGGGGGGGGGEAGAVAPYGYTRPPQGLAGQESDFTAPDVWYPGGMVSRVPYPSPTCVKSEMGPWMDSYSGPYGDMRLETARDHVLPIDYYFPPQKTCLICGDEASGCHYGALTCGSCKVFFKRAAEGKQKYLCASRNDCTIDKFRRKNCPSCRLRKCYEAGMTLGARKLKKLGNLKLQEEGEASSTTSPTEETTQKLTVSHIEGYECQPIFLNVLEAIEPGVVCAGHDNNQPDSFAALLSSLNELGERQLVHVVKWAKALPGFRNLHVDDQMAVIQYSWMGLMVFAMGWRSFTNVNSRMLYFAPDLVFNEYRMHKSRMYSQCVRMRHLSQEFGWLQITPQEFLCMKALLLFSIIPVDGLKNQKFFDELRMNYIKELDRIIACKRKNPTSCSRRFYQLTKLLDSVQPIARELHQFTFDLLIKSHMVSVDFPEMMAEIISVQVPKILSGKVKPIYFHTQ
Thyrotropin-releasing hormone receptor (Homo sapiens), sequence (P34981 whole entry, looked up): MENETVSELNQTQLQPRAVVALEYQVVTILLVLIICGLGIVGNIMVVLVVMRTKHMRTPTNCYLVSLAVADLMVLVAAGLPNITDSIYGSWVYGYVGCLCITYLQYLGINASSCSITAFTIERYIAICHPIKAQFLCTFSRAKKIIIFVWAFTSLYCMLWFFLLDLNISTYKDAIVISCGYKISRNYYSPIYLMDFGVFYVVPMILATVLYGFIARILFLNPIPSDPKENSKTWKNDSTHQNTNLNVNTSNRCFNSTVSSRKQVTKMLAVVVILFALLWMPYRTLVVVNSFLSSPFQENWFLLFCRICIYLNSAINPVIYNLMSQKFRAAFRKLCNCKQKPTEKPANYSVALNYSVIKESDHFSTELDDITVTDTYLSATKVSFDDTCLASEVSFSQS

CC(C)(C)CC(C)(C)c1ccc(O)cc1
active: [2] 30.6 µM and 33.5 µM | [4] 57.7 µM and 33.5 µM | [9] 54.5 µM | [10] 48.6 µM | [15] 54.5 µM
43.6 µM (active) and inactive: [11]
inactive: [1] | [3] | [5] | [6] | [7] | [8] | [12] | [13] | [14]

CC[N+]1(CCOC(=O)C(O)(c2ccccc2)c2ccccc2)CCCCC1
inactive: [1] | [2] | [4] | [16] | [5] | [6] | [7] | [8] | [17] | [9] | [10] | [18] | [11] | [12] | [15]

C=CC(=O)OCC
inactive: [1] | [2] | [4] | [5] | [6] | [7] | [8] | [17] | [9] | [10] | [11] | [12] | [13] | [14] | [15]

C=C(Cl)Cl
inactive: [1] | [3] | [4] | [16] | [5] | [6] | [8] | [17] | [9] | [10] | [18] | [11] | [12] | [15]

C=CCSSCC=C
inactive: [1] | [2] | [4] | [5] | [6] | [7] | [8] | [17] | [10] | [18] | [11] | [12] | [13] | [14] | [15]

COC(=O)Cc1ccccc1
inactive: [1] | [4] | [7] | [8] | [17] | [10] | [18] | [11] | [12] | [15]

CC(C)C1(C)N=C(c2ncccc2C(=O)O)NC1=O (stereo unspecified)
inactive: [1] | [2] | [4] | [5] | [6] | [7] | [8] | [10] | [18] | [11] | [12] | [13] | [14] | [15]

C#C[C@]1(O)CC[C@H]2[C@@H]3CCC4=CC(=O)CCC4=C3C=C[C@@]21CC
active: [16] 1.06 µM
inactive: [1] | [4] | [5] | [6] | [18] | [11] | [13] | [14] | [15]

CCOC(C(=O)OCCN(C)C)(c1ccccc1)c1ccccc1
inactive: [1] | [4] | [5] | [6] | [8] | [17] | [9] | [10] | [18] | [11] | [12] | [13] | [14]

CCc1cnc(C2=NC(C)(C(C)C)C(=O)N2)c(C(=O)O)c1 (stereo unspecified)
inactive: [1] | [2] | [4] | [5] | [6] | [7] | [8] | [17] | [10] | [18] | [11] | [12] | [13] | [14] | [15]

CCCCCCCCCCCC[N+](C)(C)CCOc1ccccc1
inactive: [5] | [6] | [8] | [13] | [14]
active: [1] 68.6 µM | [4] 19.3 µM and 15 µM | [9] 54.5 µM and 13.3 µM | [10] 24.3 µM and 23.7 µM | [18] 43.7 µM | [11] 55 µM and 26.8 µM | [15] 61.1 µM

CN1C(=O)CN=C(c2ccccc2)c2cc([N+](=O)[O-])ccc21
inactive: [1] | [3] | [4] | [5] | [6] | [8] | [17] | [9] | [10] | [18] | [11] | [12] | [13] | [14] | [15]

FC(Cl)(Cl)C(F)(Cl)Cl
inactive: [1] | [2] | [4] | [5] | [6] | [8] | [9] | [10] | [18] | [11] | [12] | [15]

CCCC[N+](CCCC)(CCCC)CCCC
inactive: [4] | [16] | [7] | [8] | [17] | [9] | [10] | [18] | [11] | [12] | [13] | [14] | [15]

N#CC1(N=NC2(C#N)CCCCC2)CCCCC1
inactive: [1] | [2] | [4] | [5] | [6] | [8] | [9] | [10] | [18] | [11] | [12] | [13] | [14] | [15]

Nc1ccccc1C(=O)OCCc1ccccc1
inactive: [1] | [5] | [6] | [7] | [8] | [9] | [10] | [18] | [12] | [13] | [14] | [15]

COC1CC(=C(c2cccs2)c2cccs2)C[N+](C)(C)C1 (stereo unspecified)
inactive: [4] | [5] | [6] | [7] | [8] | [17] | [10] | [18] | [11] | [12] | [13] | [14] | [15]

NCCc1cc(O)c(O)cc1O
inactive: [1] | [4] | [16] | [5] | [8] | [17] | [10] | [18] | [12] | [13] | [14] | [15]

CC(=O)OC(c1ccccc1)C(Cl)(Cl)Cl (stereo unspecified)
inactive: [1] | [2] | [4] | [5] | [7] | [8] | [9] | [10] | [18] | [11] | [12] | [15]
